Where “and” joins values, the source holds several entries; their conditions need not be identical. Identical values can stand only once. Records with an inconclusive call do not appear. Unmarked numbers belong to inactive results. Calls of active or inactive are those of the source. Calls come from the whole dose curve; as a rule, active = well fitted inhibition curve with a large enough effect; inconclusive = small, poorly fitted or top-dose-only effect; inactive = flat fitted curve, though single readings scatter.
% is set by controls: 0 for no effect and ±100 for the full control effect; potency is the fitted concentration of half-maximal effect.

This assay is described as follows: Primary qHTS for inhibitors of nuclear receptor binding SET domain protein 2 (NSD2) in an isogenic RCH-ACV NSD2 p.E1099K mutant (9B) (AID 1645876). Note: nearly all actives have a fitted effect of over 70% in size. To be noted: RCH-ACV (leukaemia line) NSD2 E1099K (9B) viability, CellTiter-Glo, 72 h; series mostly up to 44.9 µM; activity change, negative = viability loss: at the top concentration. On the technique in general: In qHTS, concentration-response curves come from the screen itself.
Turning to `O=C(/C=C\n1cnc(-c2cc(C(F)(F)F)cc(C(F)(F)F)c2)n1)N1CC(F)(F)C1`, the Potency was 934 nM (active). For `COc1c2c(c(C)c3c1C(=O)OC3)OC1(C)CC(O)C34OC(OC)(CC(OC(C)=O)C3(C)C1C2)OC4(C)C` (centres undefined), the “outcome” value is “inactive [at 17.3 µM]”. `CN1CCN(c2ccc(C(=O)Nc3n[nH]c4ccc(Cc5cc(F)cc(F)c5)cc34)c(NC3CCOCC3)c2)CC1`: the Potency was 3.25 µM (active) and 4.68 µM (active) and 6.51 µM (active). For `CC(C)c1ccc(CO)cc1O[C@@H]1O[C@H](CO)[C@@H](O)[C@H](O)[C@H]1O`, the outcome was inactive. On the same count and under the same terms, with `O=C(/C=C\c1ccc(O)cc1)N[C@@H](Cc1ccc(O)cc1)C(=O)O` the entry was “inactive”. Take `CCC(C)C(=O)OC1CC(O)C23C4OCC5(C(O)CC2C1(C)C(O)O4)C3C(=O)C(O)C1(C)C(O)(c2ccoc2)CC2OC251` (centres undefined): the Potency was 136 nM (active).

On to `C/C1=C\CC[C@]2(C)O[C@@H]2[C@H](O)[C@H](C(C)C)[C@H](OC(=O)/C=C/c2ccccc2)C1`, for which the “activity change, negative = viability loss” value is -17.9%. Consider `COc1ccc(C2(O)c3ccccc3NC(=O)C2O)cc1` (centres undefined), for which the “activity change, negative = viability loss” value is -8.45%. Take `CC(C)=CCC/C(C)=C/CCC1(C)Oc2c(c(O)cc3c2CN(C(CCC(=O)O)C(=O)O)C3=O)CC1O` (centres undefined): the “activity change, negative = viability loss” value is -1.12% [at 17.3 µM]. For the molecule `CC1(C)CCC[C@]2(C)[C@H]3CC(=O)O[C@]3(C)CC[C@@H]12`, the “activity change, negative = viability loss” value was -30.7%.

Regarding `O=S(=O)(c1ccc(S(=O)(=O)n2cnc3ccccc32)cc1)N1CCCCCC1`, the “activity change, negative = viability loss” value was -23% [at 17.3 µM]. Same read-out and setting: with `CC(C)(C)c1ccc(S(=O)(=O)Nc2ccc(Cl)cc2C(=O)c2cc[n+]([O-])cc2)cc1` the figure was -7.56%; with `OC[C@H]1O[C@@H](OC[C@H]2O[C@@H](OC/C=C/c3ccccc3)[C@H](O)[C@@H](O)[C@@H]2O)[C@@H](O)[C@@H]1O`, -0.479% [at 17.3 µM]. With `C=C1C(=O)O[C@H]2C1[C@H](OC(=O)/C(=C/CO)COC(=O)/C(C)=C/CO)CC(=C)[C@@H]1CC(=O)[C@@H](C)[C@@H]12` (some centres undefined), the Potency was 3550 nM (active). In the case of `COC(=O)C1=CO[C@@H](O[C@@H]2O[C@H](CO[C@@H]3O[C@H](COC(=O)/C=C/c4cc(OC)c(O)c(OC)c4)[C@@H](O)[C@H](O)[C@H]3O)[C@@H](O)[C@H](O)[C@H]2O)[C@@H]2C(CO)=CC[C@H]12`, the “activity change, negative = viability loss” value is -1.7% [at 17.3 µM]. On the same count and under the same terms, with `C=CC(C)(CC/C=C(\C)C(=O)OC)OC1OC(COC(=O)CC(C)(O)CC(=O)O)C(OC2OC(CO)C(O)C(O)C2O)C(O)C1O` (centres undefined) the figure was 0.0382% [at 17.3 µM]. With `CCOc1ccc(S(=O)(=O)n2c(C)nc3ccccc32)cc1`, the Potency was 8930 nM (active). The same measure, in the same setting: with `NC(=O)[C@H]1CCS[C@@H]2C[C@]3(CCCN3C(=O)Cc3ccc(NC(=O)COc4ccc(Cl)cc4Cl)cc3)C(=O)N12` the figure was 7420 nM (active). On to `C=C1[C@H](OC(C)=O)[C@H]2[C@@H](OC(C)=O)[C@](C)(OC(C)=O)C[C@]2(OC(C)=O)C(=O)[C@H](C)/C=C/C(C)(C)C(=O)[C@H](OC(=O)C(C)CC)[C@H]1OC(C)=O` (some centres undefined), for which the “outcome” value was “inactive [at 17.3 µM]”. The same measure, in the same setting: the same measure for `COC1=CC(=O)CC(C)C12Oc1cc(OC)cc(O)c1C2=O` (centres undefined): “inactive”. Consider `CC(C)(O)C1CCC(C)(C2CCC3(C)C4CCC5C(C)(C(=O)OC6OC(CO)C(O)C(O)C6O)C(O)CC(O)C56CC46CCC23C)O1` (centres undefined), for which the “activity change, negative = viability loss” value was -10.5% [at 17.3 µM].

On to `Cc1cc(C(=O)N2Cc3cnn(C)c3Nc3ccccc32)ccc1CNC(=O)N1CCC[C@H]1C(=S)N1CCCN(C)CC1`, for which the “activity change, negative = viability loss” value was -8.08%.

In the case of `CC(=O)c1cc2c(cc1O)OC(C)(C)C=C2`, the “activity change, negative = viability loss” value was -12.4%. As for `C=C[C@H]1[C@H](O[C@@H]2O[C@H](CO)[C@@H](O)[C@H](O)[C@H]2O)OC=C(C(=O)OC)[C@H]1CCOC(=O)c1cc(O)c(O)c(O)c1`, the “activity change, negative = viability loss” value is -10.3% [at 17.3 µM].

For the molecule `CC(C)CCC[C@@H](C)[C@H]1CC[C@H]2[C@@H]3CC(=O)[C@H]4C[C@@H](O)CC[C@]4(C)[C@H]3CC[C@]12C`, the “activity change, negative = viability loss” value was -2.49%. For the molecule `C=C1C(O)CC2C(C(=O)O)=COC(O[C@@H]3O[C@H](COC(=O)/C=C/c4ccc(O)cc4)[C@@H](O)[C@H](O)[C@H]3O)C12` (some centres undefined), the “outcome” value was “inactive [at 17.3 µM]”. Take `CC(C)c1nc(-c2ccc(NC(=O)Nc3cccc(C(F)(F)F)c3)c3ccccc23)c2c(N)nccn12`: the Potency is 578 nM (active). As to `C/C=C(\C)C(=O)O[C@H]1[C@@H](O[C@]2(COC(=O)CC(C)C)O[C@H](COC(=O)C(C)CC)[C@@H](OC(C)=O)[C@@H]2O)O[C@H](COC(C)=O)[C@@H](O)[C@@H]1O` (some centres undefined), the “activity change, negative = viability loss” value is -2.83% [at 17.3 µM]. Turning to `Cc1c(CN2CCN(C(=O)C(C)O)CC2)sc2c(N3CCOCC3)nc(-c3cnc(N)nc3)nc12` (centres undefined), the Potency is 57.8 nM (active).

These data come from PubChem BioAssay (NCATS).
